# Screens from PubChem BioAssay.
# HT1080-NT tox = kills 2HG-producing HT-1080-NT fibrosarcoma cells; HT-1080-NT fibrosarcoma viability, CellTiter-Glo ATP luminescence, 48 h; Potency, µM (highest dose often 46.1 µM), for inactives: top-dose activity, negative = less viability, usual class: cytotoxic; 360,000 compounds, 1.6% hits;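 note: NT is the 2HG producing partner of a matched IDH1 knockdown line; potency is the fitted concentration of half-maximal effect; 0% = DMSO-treated cells and -100% = media-only wells without cells; nearly all actives have a fitted effect of over 55% in size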
#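 HT-1080-NT fibrosarcoma cells (2HG-overproducing), 750 cells/well in RPMI with 5% FBS, dosed after 2 h and incubated 48 h at 37C. CellTiter-Glo luminescence normalized to DMSO and no-cell wells; concentration-response curves fitted and classed.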
# HT1080 IDH1KD tx = toxicity to HT-1080 IDH1 knockdown cells (counter line). Potency, µM (series often up to 46.1 µM), without a hit: at the highest dose activity, negative = toxicity, usual class: cytotoxic. HT-1080 IDH1 knockdown viability, ATP luminescence, 48 h. AID 686971. 360,000 compounds, 2% hits;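 note: potency is the fitted concentration of half-maximal effect; 0% = DMSO wells and -100% = cell-free medium wells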
#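 Assay cells: HT-1080 with IDH1 knockdown, 750 per well, RPMI/5% FBS. Exposure: 48 h at 37 °C following 2 h pre-incubation. Read: CellTiter-Glo luminescence; fitted concentration-response, curve class assigned.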
# IL-1B inflam inh = inflammasome signaling inhibition, IL-1 beta readout | AID 743279 | activity change, % at 57.5 µM | THP-1 LPS/ATP IL-1B secretion, AlphaLISA, 16 h; stronger effect = lower value | 360,000 compounds, 4.7% hits; in the data active = activity change below about -50%; inconclusive = mostly about -30% to -49%
#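 THP-1 cells pretreated 1 hr with compounds (up to 57.5 uM final), then stimulated with LPS (250 ng/mL final) plus ATP (1.25 mM final); secreted IL-1B measured by AlphaLISA after 16 hr, decreased signal indicating inhibition.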
# TDP1 cell noCPT = qHTS for Inhibitors of human tyrosyl-DNA phosphodiesterase 1 (TDP1): qHTS in cells in absence of CPT. DT40 Tdp1-/- hTDP1 cells, no CPT, ATP luminescence, 48 h. Potency, µM (doses to about 46.2 µM), inactives show at the highest dose activity change, negative = growth inhibition, usual class: inhibitors. 420,000 compounds, 15% hits. AID 686978, 2013; note: potency is the fitted concentration of half-maximal effect; nearly all actives have a fitted effect of over 55% in size
#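 Seeded 400 DT40-hTDP1 cells/well (vehicle DMSO, no 20 nM CPT); pinned compounds; ≥48 hr at 37 °C; CellTiter-Glo luminescence as viability measure.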
# TDP1 cell CPT = DT40-hTDP1 cell growth loss with CPT; chicken DT40 Tdp1-/-;hTDP1 cells + 20 nM CPT, ATP luminescence, 48 h; Potency, µM (series often up to 46.2 µM), without a hit: at the top dose activity change, negative = growth inhibition, most hits filed as inhibitors; 420,000 compounds, 12% hits; AID 686979; note: potency is the fitted concentration of half-maximal effect; nearly all actives have a fitted effect of over 55% in size
#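 Cell growth measured by CellTiter-Glo luminescence after a minimum 48 h, 37 C compound exposure with 20 nM CPT in Tdp1-knockout DT40 cells stably expressing hTDP1, seeded 400/well; qHTS titration format.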
# uPA surface inh = blocks generation of uPA at the cell surface | cell surface uPA generation assay, qHTS | Potency, µM (series often up to 38.3 µM), for inactives: top-dose activity change, negative = inhibition, actives largely listed as inhibitors | 330,000 compounds, 0.31% hits | AID 540303; active = well fitted inhibition curve with a large enough effect; inconclusive = small, poorly fitted or top-dose-only effect; inactive = no such curve, though single readings can be large or run the other way; tested in mouse RAW 264.7 cells; note: potency is the fitted concentration of half-maximal effect; nearly all actives have a fitted effect of over 55% in size
# An asterisk follows results filed as active; ? = inconclusive; / = not tested or not shown; ! = not confirmed by another sample; [ ] = remark or other dose. Hits are enriched below; roughly 19% of the tested compounds scored in any of these assays. Unless noted, calls come from the whole dose curve; as a rule, active = well fitted curve in the direction sought with a large enough effect; inconclusive = small, poorly fitted or top-dose-only effect, or another doubt; inactive = no such curve, though single readings can be large; an effect the other way counts as inactive or inconclusive. Unless noted, % is set by controls: 0 for no effect and ±100 for the full control effect.
SMILES,HT1080-NT tox,HT1080 IDH1KD tx,IL-1B inflam inh,TDP1 cell noCPT,TDP1 cell CPT,uPA surface inh
COC(=O)c1cc(Cl)c(NC(=O)c2ccc(C(C)(C)C)cc2)cc1OC,?,11.2µM*,22.4,18.4µM*,25.9µM*,/
O=C(NC(=S)NCCc1ccccc1)C1CCCCC1,-6.0%,-7.2%,0.0,-23.8%,3.1%,-3.7%
CC(C)c1cnc2c(c1SCC(=O)NC(C)(C)C)c(=O)n(C)c(=O)n2C,/,/,/,-18.4%,4.5%,/
O=C(NCc1cccnc1)c1ccc(Br)o1,-0.7%,-0.1%,7.6,-8.3%,6.6%,0.0%
COc1cccc(NC(=O)CSc2nnnn2C2CCCCC2)c1,-15.0%,-6.3%,-7.7,?,-11.3%,2.7%
Cc1ccc(NC(=O)CN2CCC(NC(=O)C3CCCCC3)CC2)c(Br)c1,-2.7%,9.1%,-5.0,20.6µM*,?,6.3%
COc1cc(NC(=O)CSc2nc(C)c(C(=O)Nc3ccccc3)c(-c3ccc(OC)c(OC)c3)c2C#N)c(OC)cc1Cl,/,/,/,-0.7%,3.2%,/
CS(=O)(=O)NCC(c1cccnc1)N1CCN(c2ccccc2F)CC1 (stereo not drawn),5.9%,0.1%,5.8,-12.9%,-3.5%,10.4%
Cc1n[nH]c(C)c1S(=O)(=O)N1CCCC(C(=O)Nc2ccc(Cl)cc2)C1 (stereo not drawn),/,/,/,7.31µM*,?,/
CCCCn1c(SCc2nc3ccccc3s2)nc2cc(S(N)(=O)=O)ccc21,?,?,?,16.4µM*,16.4µM*,/
Nc1ccc(S(=O)(=O)Nc2cnc3ccccc3n2)cc1,?,8.2%,10.2,6.7%,4.1%,10.8%
CCOC(=O)Cc1ccc(Nc2nc(NCCOC)nc3ccsc23)cc1,-1.4%,-17.2%,-27.8,14.6µM*,13µM*,/
COc1ccc(CCNS(=O)(=O)c2ccc3c(c2)CC(C)N3C(=O)C2CCC2)cc1OC (stereo not drawn),/,/,/,13µM*,?,/
CCc1ccc(NC(=O)C2CCCN(S(=O)(=O)c3cccc4cccnc34)C2)cc1 (stereo not drawn),/,/,/,16.4µM*,18.4µM*,/
COc1c(C)cc(S(=O)(=O)NCc2ccco2)c(C)c1C,9.8%,11.4%,-12.3,-6.5%,-3.1%,25.6%
N#Cc1c(-c2ccc(Cl)cc2)ccn2nc(C3CCCCC3)nc12,6.7%,14.5%,10.5,-15.2%,?,-0.9%
O=C(Nc1nc(-c2ccccn2)cs1)C1CCCC1,-5.7%,-25.4%,-71.3*,5.17µM*,2.91µM*,-3.0%
CCCCCCSc1ccc(-c2nc3ccc(C)cn3c2NCc2ccccc2)cc1,1.2%,-2.5%,-109.9*!,16.4µM*!,23.1µM*!,4.4%
O=C1CN(C(=O)COc2ccc(Cl)cc2Cl)C(c2ccc(F)cc2)c2cc(F)ccc2N1 (stereo not drawn),/,/,/,?,20.6µM*,/
N#Cc1cccc(C#N)c1Oc1ccc(S(=O)(=O)Nc2ccc(Cl)cc2)cc1,-5.0%,-4.6%,-29.9,16.4µM*,-62.4%,-6.5%
CCOc1ccc(NS(=O)(=O)c2ccc3c(c2)CCN3C(=O)C2CCC2)cc1,-7.7%,-8.0%,16.9,?,?,-12.9%
Cc1ccc2[nH]cc(C(c3ccccc3)c3ccc(Cl)s3)c2c1 (stereo not drawn),/,/,/,14.6µM*,?,/
COc1cc2c(cc1NC(=O)c1ccccc1F)CCCC2,-5.4%,2.3%,8.7,20.6µM*,?,-7.0%
CCN1C(=O)[C@@H]2Cc3c([nH]c4ccccc34)C(c3ccc(OC)cc3)N2C1=S (stereo partly drawn),?,-22.3%,-9.9,14.6µM*,?,-18.0%
COc1cc(CC(NC(C)=O)C(=O)NC2CCN(C(=O)Nc3ccccc3C)CC2)cc(OC)c1 (stereo not drawn),5.4%,6.1%,3.2,-0.4%,11.9%,0.4%
SMILES,HT1080-NT tox,HT1080 IDH1KD tx,IL-1B inflam inh,TDP1 cell noCPT,TDP1 cell CPT,uPA surface inh
COC(=O)[C@]12CCCCC=C1N(Cc1ccc3c(c1)OCO3)C(=O)[C@H](CC(=O)N1CCSCC1)C2,4.1%,3.1%,0.0,?,?,/
COC(=O)c1ccc(CC(=O)c2nc3ccccc3s2)cc1,-6.6%,-3.7%,36.7,-18.8%,-2.4%,-0.5%
O=C1CSC(=Nc2cccc(Cl)c2Cl)N1Cc1cccnc1,-11.5%,-25.6%,-52.1*,?,?,12.0%
CC1=C(C(=O)N2CCOCC2)CC(CC(=O)NCCc2ccccn2)C(=O)N1CCCN1CCCC1=O (stereo not drawn),15.0%,26.9%,0.0,-24.7%,-7.8%,/
Cc1ccc(-c2noc(CCC(=O)Nc3ccc4c(c3)OCO4)n2)cc1,-15.3%,-22.4%,-0.6,?,?,0.2%
O=C(COc1ccc([N+](=O)[O-])cc1)N1CCN(c2nnc(-c3ccccc3)c3ccccc23)CC1,-4.3%,19.1%,10.4,8.2µM*,20.6µM*,1.4%
CC1CCN(C(=O)CSc2nc(C(C)C)nc3c2c(=O)n(C)c(=O)n3C)CC1,-8.7%,-12.0%,-14.9,18.4µM*,16.4µM*,0.6%
C/C=C(/C)C(=O)O[C@H]1[C@@H](O)c2c(ccc3ccc(=O)oc23)OC1(C)C,-1.6%,-3.2%,0.3,-29.4%,?,3.0%
COc1ccc(/C=N/NC(N)=S)cc1,?,22.3%,0.7,?,?,-1.9%
CC1(C)CC(=O)C2=C(C1)OC(N)=C(C#N)C2C#Cc1ccccc1 (stereo not drawn),?,?,-96.3*,4.61µM*,5.17µM*,-3.6%
Cc1ccc(Cl)cc1NC(=O)N1CCc2cc(S(=O)(=O)N3CCC(C)CC3)ccc21,/,/,/,-10.5%,-26.0%,/
